ssDAF12 agonist – S. stercoralis DAF-12 nuclear receptor activators, primary screen, cell-based, luminescence, HEK293, GRIP1 co-expression, lit1-tk-luc. Nuclear hormone receptor DAF-12 (Strongyloides stercoralis). HEK293 ssDAF-12/GRIP1 lit1-tk-luc reporter; % of 3 µM dafachronic acid response. activation, % at 6.8 µM. 370,000 compounds, 1% hits;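 active = activation above the mean over all tested compounds plus 3 SD, cut at about 0.9% in these data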;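 also: 0% = DMSO-only wells and 100% = 3 µM delta7-dafachronic acid wells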
DAX1 StAR inh – DAX1 (NR0B1) inhibitors on StAR promoter, primary screen, cell-based, luminescence, SF-1 (NR5A1), full-length DAX-1; 370,000 compounds, 1.1% hits; HEK293T StAR-luciferase reporter, SF-1/DAX-1 repression relief; AID 652010, 2013; inhibition, % at 6.8 µM;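 active = inhibition above the mean over all tested compounds plus 3 SD, cut at about 3.6% in these data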;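 also: 0% = DAX-1 cells with DMSO and 100% = cells lacking DAX-1 with DMSO; higher inhibition means more luminescence from relief of DAX-1 repression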
SMARCA2 act – SMARCA2 (BRM) function activators, primary screen, cell-based, luminescence, high throughput | MG213 cells, MMTV-luciferase reporter, dexamethasone, overnight | activation, % at 9.1 µM | 370,000 compounds, 1% hits | AID 652017, 2013; in the data active = activation above about 7.8%;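 also: 0% = vehicle wells and 100% = reference activator wells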
hgDAF12 agonist – H. glycines DAF-12 receptor agonists, primary screen, cell-based, luminescence, HEK293, GAL4 fusion, UAS-luciferase. activation, % at 6.8 µM. AID 687014, 2013. HEK293 GAL4-hgDAF12 UAS-luciferase reporter, agonist luminescence; normalized to butyrate control. Nuclear hormone receptor DAF-12 (Heterodera glycines), GAL4 fusion. 370,000 compounds, 1.8% hits;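 active = activation above a cutoff set at the mean of all screened compounds plus 3 SD, cut at about 10% in these data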;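 also: 0% = DMSO wells and 100% = sodium butyrate wells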
hcDAF12 agonist – H. contortus DAF-12 nuclear receptor activators, primary screen, cell-based, luminescence, HEK293, lit1-tk-luc reporter. 370,000 compounds, 1.4% hits. HEK293 hcDAF-12 lit1-tk-luc reporter; 0% DMSO, 100% Δ7-dafachronic acid. activation, % at 6.8 µM;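 active = activation above the mean of all tested compounds plus 3 SD, cut at about 5.5% in these data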;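 also: 100% = response to 3 µM Δ7-dafachronic acid high control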
Starred values were filed as active, the others as inactive; . = not tested or not shown. Compounds with a hit are over-represented: about 4.2% of the library has one in this group of screens.

SMILES	ssDAF12 agonist	DAX1 StAR inh	SMARCA2 act	hgDAF12 agonist	hcDAF12 agonist
C[C@@H](O[Si](c1ccccc1)(c1ccccc1)C(C)(C)C)[C@H]1C(=O)N[C@H](Cc2cn(S(=O)(=O)c3ccccc3)c3ccccc23)C(=O)N1C	-2	.	.	1	0
S=C(N/N=C/c1ccccc1Cl)Nc1ccccc1	1	1	3	11*	3
Cc1ccc(C(=O)/C=C/Nc2cccc([N+](=O)[O-])c2)o1	0	1	3	11*	5.8*
Cc1noc(C)c1NC(=O)N(C)C[C@H]1OCc2cnnn2CCCC(=O)N([C@H](C)CO)C[C@@H]1C	1.3*	1	-4	1	3
Cc1cc(C(=O)C(=O)O)c(C)n1-c1ccc(Cl)c(Cl)c1	1.0*	0	-3	-2	0
COc1ccc(NC(=O)N(C)[C@H]2C[C@H]3c4[nH]c5c(-c6cccc(C)c6)cccc5c4CCN3C(=O)[C@H]2[C@H](C)O)cc1	-1	-1	-4	-2	-4
Cc1ccc2nc(N3CCN(C(=O)c4ccc(F)cc4)CC3)c(C#N)cc2c1	-1	-1	-4	-1	1
CC(=O)Nc1cc2c3c(cccc3c1)-c1ccccc1-2	0	1	0	11*	2
Cc1ccc(-n2c(SCC(=O)Nc3cc(C)on3)nc3c([nH]c4ccccc43)c2=O)cc1	-1	0	-3	4	3
Cn1c(SCc2ccccc2)nnc1-c1ccc(O)cc1	0.9*	0	3	7	1
COCCn1c(SCC(=O)Nc2ccccc2C)nc2c(oc3ccccc32)c1=O	-1	0	5	1	0
CCCC(=O)Nc1sc(C(=O)Nc2cccc(N)c2)c(C)c1C(=O)OC	-1	3.9*	5	7	1
COc1ccc(N/C=C/C(=O)c2ccc(C)cc2)c([N+](=O)[O-])c1	0	3.6*	4	7	1
O=C(c1ccc2c(c1)OCCCO2)c1cccs1	0	3	7	10*	5
COc1cc2ccccc2cc1C(=O)Nc1ccc(O)cc1	1.4*	2	-1	7	4
O=C1/C(=C/c2ccco2)CCc2ccccc21	-1	1	7	9	6.2*
Cc1ccccc1CNC(=O)c1ccc2ccccc2n1	-1	0	-1	0	-1
COc1ccc2oc(C(=O)N3CCCc4ccccc43)c(C)c2c1	0	4.3*	1	7	4
COc1ccc(/C=C/C(=O)N(C)C2CCCCC2)cc1Br	-1	0	2	6	-1
Cc1cc(C)cc(C(=O)OCCCN(C)C2CN(Cc3cn(Cc4ccccc4F)nn3)S(=O)(=O)C2)c1 (stereo not drawn)	-2	-1	-2	-1	-2
COc1ccc2[nH]c(N=Nc3ccccc3C)c(O)c2c1	0	0	-1	9	6.5*
Cc1cccc2c1cnn2C(=O)Nc1ccccc1Br	0	0	2	-1	4
Cc1ccc(NC(=O)Cc2c[nH]c3ccccc23)cc1S(=O)(=O)N1CCCCCC1	-1	0	4	3	6.2*
O=C(Nc1ccccc1)c1ccccc1NC(=O)c1ccccc1C(=O)O	-1	1	6	3	1
O=C(NCCN1C(=O)C2C3C=CC(C3)C2C1=O)Nc1ccccc1 (stereo not drawn)	-2	2	0	1	-1
SMILES	ssDAF12 agonist	DAX1 StAR inh	SMARCA2 act	hgDAF12 agonist	hcDAF12 agonist
CC(C)=CCN1C(=O)[C@]2(OCCC=C[C@H]2C)c2c(Br)cccc21	-1	-1	-2	-2	-1
O=C(Nc1c(C(=O)N2CCC(N3CCCCC3)CC2)oc2ccccc12)c1c(F)cccc1F	-1	2	3	1	0
COC[C@@H]1CCCN1c1cccc2c1S(=O)(=O)N1CC[C@H](C1)O2	0	0	-2	-3	0
COc1ccc2c(c1)CCC1C2=NN(/C(C)=C\C(C)=O)C1c1ccc(F)cc1 (stereo not drawn)	0	0	5	8	6.0*
CSc1cnn(CCC#N)c(=O)n1	1.2*	0	-7	7	6.0*
O=[N+]([O-])c1cccc(/C=N/Nc2nccnc2Cl)c1	-1	1	2	10	2

Screening results from PubChem BioAssay.
